hgDAF-12 ag: agonists of H. glycines DAF-12 nuclear receptor | HEK293 GAL4-hgDAF12 UAS-luciferase reporter, agonist luminescence; normalized to butyrate control | activation, % at 6.8 µM | 1.8% of 370,000 active;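 active = activation above a cutoff set at the mean of all screened compounds plus 3 SD, cut at about 10% in these data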;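 also: 0% = DMSO wells and 100% = sodium butyrate wells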
ssDAF12 agonist: activators of S. stercoralis DAF-12 nuclear receptor | HEK293 ssDAF-12/GRIP1 lit1-tk-luc reporter, luminescence; % of 3 µM dafachronic acid response | 1% of 370,000 active | activation, % at 6.8 µM;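 active = activation above the mean over all tested compounds plus 3 SD, cut at about 0.9% in these data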;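 also: 0% = DMSO-only wells and 100% = 3 µM delta7-dafachronic acid wells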
DAX1 inh-1: DAX1 (NR0B1) inhibition, primary screen; 1.1% of 370,000 active; inhibition, % at 6.8 µM; AID 652010; HEK293T StAR-luciferase reporter, SF-1/DAX-1 repression relief;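 active = inhibition above the mean over all tested compounds plus 3 SD, cut at about 3.6% in these data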;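 also: 0% = DAX-1 cells with DMSO and 100% = cells lacking DAX-1 with DMSO; higher inhibition means more luminescence from relief of DAX-1 repression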
DAX1 inh-2: NR0B1 (DAX1) inhibition; P51843; HEK293 Gal4-DAX1 luciferase reporter, luminescence; inhibition, % at 6.75 µM; 0.99% of 340,000 active; AID 504766;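 active = inhibition above the mean over all tested compounds plus 3 SD, cut at about 4.2% in these data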;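 also: 0% = DAX1-transfected cells with DMSO and 100% = empty-vector control cells with DMSO; inhibition shows as a rise in luminescence from relieved DAX1 repression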
Target sequence (P51843 207-470 limits assumed): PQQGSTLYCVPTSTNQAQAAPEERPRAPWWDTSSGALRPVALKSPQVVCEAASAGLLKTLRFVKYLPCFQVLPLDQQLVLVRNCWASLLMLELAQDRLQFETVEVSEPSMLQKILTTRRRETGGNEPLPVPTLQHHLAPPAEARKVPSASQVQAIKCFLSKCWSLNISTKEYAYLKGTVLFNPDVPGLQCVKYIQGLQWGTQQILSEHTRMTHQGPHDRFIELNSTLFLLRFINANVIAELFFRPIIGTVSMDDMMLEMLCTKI
hcDAF12 agonist: activators of H. contortus DAF-12 nuclear receptor; HEK293 hcDAF-12 lit1-tk-luc reporter, luminescence; 0% DMSO, 100% Δ7-dafachronic acid; activation, % at 6.8 µM; 1.4% of 370,000 active;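 active = activation above the mean of all tested compounds plus 3 SD, cut at about 5.5% in these data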;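 also: 100% = response to 3 µM Δ7-dafachronic acid high control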
SMARCA2 act: activators of SMARCA2 function. activation, % at 9.1 µM. MG213 cells, MMTV-luciferase reporter, dexamethasone, overnight. 1% of 370,000 active. AID 652017; in the data active = activation above about 7.8%;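 also: 0% = vehicle wells and 100% = reference activator wells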
The depositor's hits bear a star; . = no result shown. Compounds with a hit are over-represented: about 4.8% of the library has one in this group of screens.

SMILES | hgDAF-12 ag | ssDAF12 agonist | DAX1 inh-1 | DAX1 inh-2 | hcDAF12 agonist | SMARCA2 act
CC(=O)Nc1ccc(NC(=O)C2CCC(CNS(=O)(=O)c3cccc4nsnc34)CC2)cc1 (stereo not given) | -3 | -1 | 0 | 1 | 0 | -3
Cc1[nH]c2ccccc2c1/C=N/Nc1ccccc1[N+](=O)[O-] | 4 | 0.9* | 0 | 0 | 5 | -2
CCC(=O)Nc1ccc(F)c(Cl)c1 | 0 | -1 | -1 | 0 | -2 | -1
COc1ccc(/C=C/C(=O)c2oc3ccc(F)cc3c2C)cc1 | . | . | . | 0 | . | .
CCCCOC(=O)c1ccc(NC(=O)c2c(Cl)ccc(Cl)c2OC)cc1 | 0 | -1 | -1 | 0 | -2 | -2
CC(=O)Nc1ccc(N2C(=O)CC(Sc3nc4ccccc4s3)C2=O)cc1 (stereo not given) | -1 | 3.9* | 0 | 1 | 1 | -4
CC(C)CN(CCNC(=O)CN1C(=O)CSc2ccc(S(=O)(=O)N3CCOCC3)cc21)CC(C)C | 1 | -1 | 0 | 2 | 0 | 0
COc1ccc(-c2nc3c(C)cc(Br)cn3c2Cc2cccc(Cl)c2)cc1OC | 0 | -1 | 0 | . | -1 | -3
Cc1c(C(=O)O)[nH]c2ccc([N+](=O)[O-])cc12 | 2 | -1 | 0 | . | 6.2* | 1
O=C(Nc1ccc2c(c1)OCO2)c1c(Cl)nc2sccn12 | 9 | 0 | 2 | 3 | 5.9* | 5
CCCS/C(N)=N/N=C/c1cc(C)ccc1O | 11* | 1 | 2 | 3 | 4 | 6
O=C(Nc1ccc2c(c1)OCCO2)C(=O)c1c[nH]c2ccccc12 | 10 | 1 | 2 | -3 | 5 | 2
CC(=O)c1cnc(Nc2ccc(C)cc2)s1 | 9 | -1 | 2 | 4.7* | 1 | 1
CC(=O)NCCc1ccc(S(=O)(=O)Nc2ccc3c(c2)OCCO3)cc1 | -7 | -2 | -1 | 1 | -2 | -5
CN1CCc2c(sc(/N=C/c3c[nH]c4ccccc34)c2C(N)=O)C1 | 3 | 0 | 0 | . | 5.9* | -3
CC(=O)Nc1ccc(CC(=O)NCCC(c2ccccc2)c2ccccc2)cc1 | -1 | -1 | 1 | 0 | -2 | -4
CCCc1ccc(Oc2coc3cc(OCC(=O)Nc4ccccc4C)ccc3c2=O)cc1 | 3 | -1 | 0 | -1 | 1 | 0
O=C(CC(c1ccco1)C1CCCCC1=O)c1ccco1 (stereo not given) | 0 | -1 | 0 | 0 | 0 | 1
Nc1ccc2c(c1)Cc1cc(Cl)c(Cl)cc1-2 | 10 | 0 | -1 | 1 | 1 | 0
CCc1ccc(-c2ccc(C(=O)C(F)(F)F)[nH]2)cc1 | 13* | 0 | 2 | 2 | 3 | 1
COC(=O)c1cn(NC(=O)Cc2cccc(OC)c2)c(=O)c2ccccc12 | 2 | -1 | 0 | 4.2* | -1 | -1
CCN1CCN(c2ccc(NC(=O)c3ccc4c(c3)OCO4)cc2)CC1 | 12* | 0 | 2 | 1 | 2 | 5
CC(=O)c1ccc(N2CCN(c3ccc4cc(S(=O)(=O)N5CCC(C)CC5)ccc4n3)CC2)cc1 | -1 | -1 | 0 | 0 | 0 | 3
Oc1ccc(Nc2ncnc3ccccc23)cc1 | 0 | -1 | 1 | 1 | 0 | -2
CC1CCC(NC(=O)CCNS(=O)(=O)c2ccc3c(c2)CCC(=O)N3)CC1 (stereo not given) | -1 | -1 | 0 | 0 | -1 | 1
SMILES | hgDAF-12 ag | ssDAF12 agonist | DAX1 inh-1 | DAX1 inh-2 | hcDAF12 agonist | SMARCA2 act
Cc1cc(O)ccc1Nc1nc(-c2cccnc2)cs1 | 12* | 0 | 2 | 1 | 2 | 0
O=C(N/N=C/c1ccc(Cl)cc1)c1n[nH]c2c1CCCC2 | 4 | 1 | 0 | -1 | 3 | 0
Cc1ccc(-c2noc(-c3ccccc3C(=O)N3CCN(C)CC3)n2)cc1 | 4 | 0 | 1 | 0 | 6.6* | 3
Cc1cccc(-c2nc(NCCCN(C)C)c3ccccc3n2)c1 | 0 | 1.1* | 0 | 0 | 1 | -1
N#Cc1ccsc1NC(=O)C1CCCN1S(=O)(=O)c1cccs1 (stereo not given) | 1 | -1 | -1 | 2 | 1 | 1
C=CCn1c(SCC(=O)N2CCN(c3ccc(F)cc3)CC2)nnc1-c1cccs1 | -3 | -1 | -3 | -2 | -1 | -2
O=C(CN(CC(=O)N1CCOCC1)S(=O)(=O)c1ccc(Br)s1)N1CCOCC1 | 1 | -1 | 0 | 6.8* | 0 | 0
COc1ccc(OC)c(NC(=O)CCCNC(=O)Cn2cnc3sc(C)c(C)c3c2=O)c1 | -1 | -1 | 0 | 0 | -1 | -2
Oc1[nH]c2ccccc2c1N=Nc1c(F)c(F)c(Cl)c(F)c1F | 0 | -1 | 1 | 1 | 1 | -2
C=C[C@@H]1c2ccccc2N(S(=O)(=O)c2ccc(C)cc2)[C@H](c2ccc(C(=O)OC)cc2)C1(C#N)C#N | 1 | -1 | 0 | 1 | -1 | 1
Cc1ccccc1CN1CCN(CC(=O)NCc2ccco2)C1=O | 0 | -1 | 0 | 1 | 0 | 1
COc1ccccc1NC(=O)NC(N)=O | 3 | -1 | 0 | 4.3* | -1 | 2
CCc1c(C)nc2cc(-c3ccc(Cl)cc3)[nH]n2c1=O | 11* | 0 | 2 | 4.8* | 3 | 3
CCc1ccc(/C=C2\SC(=S)N(CCC(=O)Nc3cc(C)on3)C2=O)cc1 | -9 | -3 | -1 | -2 | -3 | -9
COc1cccc(NC(=O)c2cnc(SC)nc2)c1 | 3 | 1.3* | 0 | 0 | 4 | 1
CN(CC(=O)Nc1cccc(S(=O)(=O)N2CCCCC2)c1)Cc1ccc(F)cc1 | -2 | -2 | -2 | -1 | -1 | -3
O=C1N=c2ccccc2=C1c1sc(Nc2ccc(O)cc2)nc1O | -2 | 0 | 0 | 1 | 0 | 7.8*
CCCCCCOc1ccc(C(CC(N)=O)C(=O)O)cc1 (stereo not given) | -2 | 0 | 0 | 4.4* | -1 | -2
O=C(COc1ncnc2cc(Cl)ccc12)c1ccc2c(c1)OCCO2 | 2 | 0 | 1 | 4.8* | 2 | 5
COc1ccccc1CNC(=O)COc1cc2c(c3oc(=O)cc(C)c13)CCC(C)(C)O2 | -3 | -2 | 0 | 4.4* | 1 | 1
CC(C)CCN(C)C1CCN(C(=O)Nc2ccccc2)CC1 | 4 | -1 | 1 | . | 1 | 7.8*
CCOC(=O)c1ccc2c(c1)nc(SC/C(O)=C(\C#N)c1nc3ccccc3[nH]1)n2CC | 3 | 1.6* | 0 | 1 | 5 | 2
CCCCOc1ccc(Cc2c(Cl)nc(SC)nc2N2CCOCC2)cc1 | 0 | -2 | 0 | -1 | -1 | 0

Compound activity deposited in PubChem BioAssay by The Scripps Research Institute Molecular Screening Center.
